Source: PubChem BioAssay (NCATS)
Records with an inconclusive call do not appear. A call without a number means that no potency is given here. Calls of active or inactive are those of the source. Calls come from the whole dose curve; as a rule, active = well fitted cell-killing curve with a large enough effect; inconclusive = small, poorly fitted or top-dose-only effect; inactive = flat fitted curve, though single readings scatter.

assay: qHTS assay to identify small molecule inhibitors of chordoma cells - UCH-2 (AID 1259356); conditions: UCH-2 chordoma viability, CellTiter-Glo ATP luminescence, 48 h; series mostly up to 46.1 µM

| Structure (SMILES) | Potency |
| --- | --- |
| CCN(CC)CCNC(=O)COc1ccc(OC)cc1 | inactive |
| OCc1ccccn1 | inactive |
| CCCCCCCCCCCCCC(=O)OC(C)C | inactive |
| CC1(COc2ccc(CC3SC(=O)NC3=O)cc2)CCCCC1 (stereo unspecified) | inactive |
| Cc1ccc(-c2ncc(Cl)cc2-c2ccc(S(C)(=O)=O)cc2)cn1 | inactive |
| Cc1ccccc1OCC(O)CO (stereo unspecified) | inactive |
| CCCCC(CC)CN1CN(CC(CC)CCCC)CC(C)(N)C1 (stereo unspecified) | inactive |
| CCOc1ccccc1C(N)=O | inactive |
| CN(Cc1ccc(C(C)(C)C)cc1)Cc1cccc2ccccc12 | inactive |
| COc1cc(O)c(C(=O)c2ccccc2)cc1S(=O)(=O)O | inactive |
| CCCCCCCCNC(C)C(O)c1ccc(SC(C)C)cc1 (stereo unspecified) | inactive |
| CC[C@H](c1ccc(O)cc1)[C@@H](CC)c1ccc(O)cc1 | inactive |
| CCCCCCCC/C=C\CCCCCCCCN | inactive |
| CN1CCC(OC(c2ccccc2)c2ccccc2)CC1 | inactive |
| CCN(CC)CCOc1ccccc1C(=O)CCc1ccccc1 | inactive |
| CCc1oc2ccccc2c1C(=O)c1cc(Br)c(O)c(Br)c1 | inactive |
| CCOC(=O)[C@H](CCc1ccccc1)N[C@@H](C)C(=O)N1[C@H](C(=O)O)C[C@@H]2CCC[C@@H]21 | inactive |
| O=C1C(O)=C(O)C(=O)C(O)=C1O | inactive |

| Structure (SMILES) | Potency |
| --- | --- |
| CN(CCCN1c2ccccc2CCc2ccccc21)CC(=O)c1ccc(Cl)cc1 | inactive |
| CCOC(=O)c1c(N)sc2c1CCN(Cc1ccccc1)C2 | inactive |
| CN1CCN(c2c(F)cc3c(=O)c(C(=O)O)cn4c3c2SCC4)CC1 | inactive |
| COc1ccccc1N1CCN(CCCCNC(=O)c2ccc(-c3ccc(C(C)=O)cc3)cc2)CC1 | inactive |
| Nc1nc(-c2ccccc2)c(Br)c(=O)[nH]1 | inactive |
| C/C=C/C=N/NC(=O)c1ccncc1 | inactive |
| CCOc1cc(OCC)c(C(=O)CCC(=O)O)cc1OCC | inactive |
| CCN[C@@H]1C[C@H](N)[C@@H](OC2OC(CN)=CCC2N)[C@H](O)[C@H]1O[C@H]1OC[C@](C)(O)[C@H](NC)[C@H]1O (stereo partly specified) | inactive |
| O=C(O)Cc1csc(-c2ccc(Cl)cc2)n1 | inactive |
| Nc1nc(Cl)nc2c1ncn2[C@@H]1O[C@H](CO)[C@@H](O)[C@@H]1F | inactive |
| COP(=O)(OC)OC(c1ccc(Cl)cc1)P(=O)(OC)OC (stereo unspecified) | inactive |
| O=[N+]([O-])c1cccc(S(=O)(=O)NCCNS(=O)(=O)c2cccc([N+](=O)[O-])c2)c1 | inactive |
| CCCN(CCc1cccs1)[C@H]1CCc2c(O)cccc2C1 | inactive |
| Nc1nc(N)c(-c2ccccc2)s1 | inactive |
| N#CCC(=O)NN | inactive |
| CCOC(=O)c1ccc(N)cc1 | inactive |
| CCN1CCCC(OC(=O)C(c2ccccc2)c2ccccc2)C1 (stereo unspecified) | inactive |
| COc1cc(C)nc(-n2nc(C)cc2OC)n1 | inactive |
